Results on five compounds are retold here after PubChem BioAssay (EPA / NIEHS).

Some structures have more than one record in an assay (separate samples or runs), and their calls can disagree. The source made the active and inactive calls. Rule for the calls: active = hit-call score of the fitted dose curve at least 0.9, where 1 is the maximum; inactive = score below 0.9.

Assay [1] can be described thus: BSK_CASM3C_SRB: Viability Assessment in the BioMAP Diversity Plus: CASM3C Assay (AID 2283050).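 Note: total protein by SRB staining as cytotoxicity measure in parallel cultures.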 The conditions noted are these: primary human coronary artery smooth muscle cells.
Read-out in assay [2]: Thrombomodulin, THBD (gene 7056)
In words: BSK_CASM3C_Thrombomodulin: BioMAP Diversity Plus: CASM3C Assay for Thrombomodulin Biomarker Activity (AID 2283051).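 Note: thrombomodulin protein level measured by ELISA 24 h after dosing.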 Particulars: primary human coronary artery smooth muscle cells; actives raise or lower the signal.

Read-out in assay [3]: Tissue Factor, F3 (gene 2152)
In words: BSK_CASM3C_TissueFactor: BioMAP Diversity Plus: CASM3C Assay for Tissue Factor Biomarker Activity (AID 2283052).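 Note: cell surface tissue factor protein level read by ELISA.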 Particulars: primary human coronary artery smooth muscle cells; actives raise or lower the signal.

Read-out in assay [4]: Interferon-gamma inducible Protein 10 (IP10), CXCL10 (gene 3627)
As to the kind of experiment: BSK_hDFCGF_IP10: BioMAP Diversity Plus: hDFCGF Assay for Interferon-gamma inducible Protein 10 (IP10) Biomarker Activity (AID 2283053). The conditions noted are these: primary human foreskin fibroblasts; actives raise or lower the signal. The procedure, abridged: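 IP-10 levels, quantified by ELISA, are taken from human foreskin fibroblast cultures 24 h after chemical treatment, with DMSO serving as negative control and baseline for bidirectional analysis.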

Read-out in assay [5]: Urokinase-type plasminogen activator receptor (uPAR), PLAUR (gene 5329)
As to the kind of experiment: BSK_CASM3C_uPAR: BioMAP Diversity Plus: CASM3C Assay for Urokinase-type plasminogen activator receptor (uPAR) Biomarker Activity (AID 2283054).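 Note: cell-surface uPAR protein level quantified by ELISA.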 Particulars: primary human coronary artery smooth muscle cells; actives raise or lower the signal.

Read-out in assay [6]: Vascular cell adhesion molecule 1 (VCAM1), VCAM1 (gene 7412)
In words: BSK_CASM3C_VCAM1: BioMAP Diversity Plus: CASM3C Assay for Vascular cell adhesion molecule 1 (VCAM1) Biomarker Activity (AID 2283055).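 Note: VCAM-1 protein level quantified by ELISA on the cells.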 The conditions noted are these: primary human coronary artery smooth muscle cells; actives raise or lower the signal.

Read-out in assay [7]: Collagen III, COL3A1 (gene 1281)
As to the kind of experiment: BSK_hDFCGF_CollagenIII: BioMAP Diversity Plus: hDFCGF Assay for Collagen III Biomarker Activity (AID 2283056). The conditions noted are these: primary human foreskin fibroblasts; actives raise or lower the signal. The procedure, abridged: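 ELISA readout of Collagen III in human dermal (foreskin) fibroblasts, taken 24 h post-treatment. Gain or loss relative to DMSO vehicle fitted in both directions.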

Read-out in assay [8]: Epidermal growth factor receptor (EGFR), EGFR (gene 1956)
As to the kind of experiment: BSK_hDFCGF_EGFR: BioMAP Diversity Plus: hDFCGF Assay for Epidermal growth factor receptor (EGFR) Biomarker Activity (AID 2283057). The conditions noted are these: primary human foreskin fibroblasts; actives raise or lower the signal. The method in brief: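 Measured by ELISA: EGFR levels on primary human foreskin fibroblasts 24 h after chemical treatment, analysed relative to DMSO with bidirectional fitting.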

Read-out in assay [9]: Interleukin-8 (IL8), CXCL8 (gene 3576)
As to the kind of experiment: BSK_hDFCGF_IL8: BioMAP Diversity Plus: hDFCGF Assay for Interleukin-8 (IL8) Biomarker Activity (AID 2283058). The conditions noted are these: primary human foreskin fibroblasts; actives raise or lower the signal. The method in brief: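 IL-8 levels read by ELISA at 24 hours after dosing human skin fibroblast cultures. Parallel SRB staining assessed overt cytotoxicity, and gain or loss of signal was fitted against DMSO control.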

Assay [10] is described as follows: BSK_hDFCGF_Proliferation: Cell Proliferation Assessment in the BioMAP Diversity Plus: hDFCGF Assay (AID 2283059).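 Note: curves fitted for both rise and fall of signal versus DMSO baseline.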 The conditions noted are these: primary human foreskin fibroblasts. The method in brief: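 Primary human foreskin fibroblasts, sub-confluent; […]; 10% TCA fix, 0.1% SRB stain, A560 total protein. Gain/loss fitted bidirectionally vs DMSO control.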

Assay [11] is described as follows: BSK_hDFCGF_SRB: Viability Assessment in the BioMAP Diversity Plus: hDFCGF Assay (AID 2283061).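 Note: cells exposed to compound for 24 h before the read.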 The conditions noted are these: primary human foreskin fibroblasts. The method in brief:
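Viability was read as total protein: after 10% TCA fixation, wells were stained with 0.1% sulforhodamine B and read at 560 nm. Primary human foreskin fibroblasts were dosed for 24 h, with bidirectional fitting versus DMSO.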

Read-out in assay [12]: TIMP metallopeptidase inhibitor 1 (TIMP1), TIMP1 (gene 7076)
In words: BSK_hDFCGF_TIMP1: BioMAP Diversity Plus: hDFCGF Assay for TIMP metallopeptidase inhibitor 1 (TIMP1) Biomarker Activity (AID 2283062). Particulars: primary human foreskin fibroblasts; actives raise or lower the signal. The procedure, abridged: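 TIMP-1 measured by ELISA 24 h after chemical dosing of primary human skin fibroblasts, with gain or loss fitted relative to DMSO. Parallel SRB staining (560 nm) monitored overt cytotoxicity.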

Read-out in assay [13]: Monokine induced gamma interferon (MIG), CXCL9 (gene 4283)
As to the kind of experiment: BSK_hDFCGF_MIG: BioMAP Diversity Plus: hDFCGF Assay for Monokine induced gamma interferon (MIG) Biomarker Activity (AID 2283063). The conditions noted are these: primary human foreskin fibroblasts; actives raise or lower the signal. The method in brief:
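Human primary foreskin fibroblasts in the hDFCGF system, exposed to test chemical for 24 h; MIG measured by ELISA. Bidirectional curve fitting against DMSO negative control as activity baseline.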

Read-out in assay [14]: Matrix Metallopeptidase 1 (MMP1), MMP1 (gene 4312)
In words: BSK_hDFCGF_MMP1: BioMAP Diversity Plus: hDFCGF Assay for Matrix Metallopeptidase 1 (MMP1) Biomarker Activity (AID 2283064). The conditions noted are these: primary human foreskin fibroblasts; actives raise or lower the signal. The procedure, abridged:
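Primary human foreskin fibroblasts exposed to chemicals for 24 h; MMP1 measured by ELISA. Cytotoxicity tracked by SRB staining in parallel cultures; bidirectional fit relative to DMSO.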

Read-out in assay [15]: Vascular cell adhesion molecule 1 (VCAM1), VCAM1 (gene 7412)
As to the kind of experiment: BSK_hDFCGF_VCAM1: BioMAP Diversity Plus: hDFCGF Assay for Vascular cell adhesion molecule 1 (VCAM1) Biomarker Activity (AID 2283065).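 For AC50: VCAM-1 protein level quantified by ELISA after 24 h chemical exposure.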 Particulars: primary human foreskin fibroblasts; actives raise or lower the signal. The procedure, abridged: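 ELISA readout of VCAM-1 on human dermal fibroblast primary cultures, 24 h after chemical exposure. Gain or loss of signal fitted in both directions against DMSO baseline.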

Read-out in assay [16]: Plasminogen activator inhibitor-1 (PAI1), SERPINE1 (gene 5054)
In words: BSK_hDFCGF_PAI1: BioMAP Diversity Plus: hDFCGF Assay for Plasminogen activator inhibitor-1 (PAI1) Biomarker Activity (AID 2283066). The conditions noted are these: primary human foreskin fibroblasts; actives raise or lower the signal. The method in brief:
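PAI-1 levels, determined by ELISA, served as the endpoint in human foreskin fibroblast cultures exposed to compound for 24 h, with DMSO as baseline.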

Read-out in assay [17]: Intercellular Adhesion Molecule 1 (ICAM1), ICAM1 (gene 3383)
As to the kind of experiment: BSK_KF3CT_ICAM1: BioMAP Diversity Plus: KF3CT Assay for Intercellular Adhesion Molecule 1 (ICAM1) Biomarker Activity (AID 2283067). The conditions noted are these: primary human keratinocytes with fibroblasts; actives raise or lower the signal. The procedure, abridged: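 Cell-surface ICAM-1 was measured by ELISA 24 h after dosing primary human skin keratinocytes co-cultured with fibroblasts. Parallel SRB staining tracked overt cytotoxicity. Gain or loss of signal was fitted relative to DMSO.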

Read-out in assay [18]: Interferon-gamma inducible Protein 10 (IP10), CXCL10 (gene 3627)
As to the kind of experiment: BSK_KF3CT_IP10: BioMAP Diversity Plus: KF3CT Assay for Interferon-gamma inducible Protein 10 (IP10) Biomarker Activity (AID 2283068). The conditions noted are these: primary human keratinocytes with fibroblasts; actives raise or lower the signal. The method in brief: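 In a primary skin co-culture of keratinocytes and fibroblasts, IP-10 is quantified by ELISA at 24 h after dosing. SRB staining of parallel wells monitors overt toxicity. Curves are fitted both directions against DMSO.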

A short description of assay [19]: BSK_KF3CT_SRB: Viability Assessment in the BioMAP Diversity Plus: KF3CT Assay (AID 2283069).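 Note: total protein by sulforhodamine B staining as a cytotoxicity measure; read 24 h after compound addition.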 The conditions noted are these: primary human keratinocytes with fibroblasts. The procedure, abridged:
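Human keratinocyte and foreskin fibroblast co-culture exposed to chemical for 24 h. Total protein measured in parallel cultures by 0.1% sulforhodamine B staining after 10% TCA fixation, read at 560 nm; bidirectional fit relative to DMSO.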

Read-out in assay [20]: Macrophage colony-stimulating factor (MCSF), CSF1 (gene 1435)
In words: BSK_hDFCGF_MCSF: BioMAP Diversity Plus: hDFCGF Assay for Macrophage colony-stimulating factor (MCSF) Biomarker Activity (AID 2283060). Particulars: primary human foreskin fibroblasts; actives raise or lower the signal. The procedure, abridged: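 M-CSF levels read by ELISA at 24 h post-dosing in human skin fibroblasts. Parallel cultures stained with SRB assessed cytotoxicity at the same time point; response fitted in both directions against the DMSO baseline.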

Consider `COc1nc(NC(C)C)nc(NC(C)C)n1`, for which the result in [1], in [2], in assay [3], in assay [4], in [5] and in assay [6] was inactive. Besides, the result in assay [7], in assay [8], in assay [9], in assay [10], in [11] and in assay [12] was inactive. Moreover, the outcome in [13], in assay [14], in assay [15], in assay [16], in assay [17] and in assay [18] was inactive. Also, the outcome in assay [19] was inactive.

With `O=C(O)c1nc(Cl)ccc1Cl`, the outcome in assay [1], in [2], in assay [3], in assay [4], in [5] and in [6] was inactive. The result in assay [7], in assay [8], in assay [9], in assay [10], in assay [20] and in [11] was inactive. Further, the result in assay [12], in assay [14], in assay [15], in assay [16], in assay [17] and in assay [18] was inactive. In addition, in assay [19], the result was inactive. Besides, in [18], the AC50 was 0.147 µM (active).

In the case of `COC(=O)C=C(C)OP(=O)(OC)OC`, the result in assay [1], in assay [2], in assay [3], in assay [4], in assay [5] and in [6] was inactive. Further, the outcome in assay [7], in assay [8], in assay [9], in [10], in assay [11] and in assay [13] was inactive. Besides, the result in assay [14], in assay [15], in [16], in assay [17], in assay [18] and in assay [19] was inactive. In addition, the figures for the AC50 in assay [20] and in assay [12] were 0.157 µM (active) and 0.273 µM (active), respectively.

On to `CC1COC(Cn2cncn2)(c2ccc(Oc3ccc(Cl)cc3)cc2Cl)O1` (configuration not stated), for which the result in assay [1], in [3], in assay [5] and in [6] was inactive. The AC50 in [2] is 16.1 µM (active); in [4] it was 37.9 µM (active); in [7], 28.1 µM (active); in assay [8], 8.04 µM (active); in [9], 34.5 µM (active); in assay [10], 25 µM (active). The AC50 is 32.2 µM (active) in [20]; 32.5 µM (active) in [11]; 30.4 µM (active) in assay [12]; 33.8 µM (active) in assay [14]; 30.8 µM (active) in assay [15]; 32.1 µM (active) in assay [16]. In addition, the concentration at half-maximal activity (AC50) was 38.2 µM (active) in assay [17], 34.7 µM (active) in [18] and 33.7 µM (active) in [19].

Turning to `O=C(O)COc1nc(Cl)c(Cl)cc1Cl`, the result in assay [1], in [2], in [3], in assay [4], in assay [5] and in [6] was inactive. Further, the result in assay [7], in assay [8], in assay [9], in assay [10], in assay [11] and in [12] was inactive. The result in [13], in [14], in [15], in [16], in [17] and in assay [18] was inactive. Also, the outcome in [19] was inactive.

By AC50 is commonly meant the midpoint of the concentration-response curve, whichever way the signal moves.
